Test systems include NCI-H23 lung; NCI-H226 lung; NCI-H322M lung; HOP-62 NSCLC; NCI-H460 lung; HOP-92 NSCLC; NCI-H522 lung; A549/ATCC NSCLC; 786-0 renal; COLO 205 colon.
Test in all cases: NCI-60 one-dose screen, 48 h (100 = growth as untreated, 0 = no growth, -100 = all killed)
Holding throughout (settings): 10 µM unless noted

About 83,000 compounds went through this panel and 20% of them were active in at least one assay; those are over-represented in the sample as a whole.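 96-well plates, one dose, 48 hours. Percent growth reported; active if below 10.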 Unmarked numbers belong to inactive results. Calls of active or inactive are those of the source.

In the case of `N#Cc1cnn2c(-c3ccc(Cl)cc3)nc(NC3CC3)nc12`, the growth was 90.9% in the assay on NCI-H23 lung; 97.4% in the assay on NCI-H226 lung; 87.5% in the assay on NCI-H322M lung; 98.3% with HOP-62 NSCLC; 100% in the assay with NCI-H460 lung; 97.5% in the assay with HOP-92 NSCLC. The growth was 90.6% in the assay on NCI-H522 lung, 84.4% in the assay on A549/ATCC NSCLC and 89.8% in the assay with 786-0 renal.

Consider `CCCCCCCCc1cc[n+](CC(=O)c2ccc(Br)cc2)cc1`, for which the growth in the assay with NCI-H23 lung is 49.5%; in the assay on NCI-H226 lung, 53.6%; in the assay with NCI-H322M lung, 96.2%; in the assay on HOP-62 NSCLC it was 8% (active); in the assay on NCI-H460 lung it was -84.9% (active); with HOP-92 NSCLC, 24.1%. Besides, the growth in the assay with NCI-H522 lung was -91.5% (active); with A549/ATCC NSCLC it was -84.1% (active); with 786-0 renal it was 16.6%; in the assay with COLO 205 colon it was -89.6% (active).

Regarding `Cc1ccc(NC(=O)C(Cl)Cl)cc1`, the growth in the assay on NCI-H23 lung was 95.8%; with NCI-H226 lung, 79.1%; with NCI-H322M lung, 84.1%; in the assay on HOP-62 NSCLC it was 98.4%; with NCI-H460 lung it was 102%; in the assay with HOP-92 NSCLC, 98.2%. Moreover, the growth in the assay on NCI-H522 lung was 80.9%; with A549/ATCC NSCLC, 90.8%; in the assay with 786-0 renal, 104%.

With `CCCN1CCN(c2ccc3nc(-c4ccc5nc(-c6cc(OC)c(OC)c(OC)c6)[nH]c5c4)[nH]c3c2)CC1`, the growth was 80.1% in the assay with NCI-H23 lung; 81.7% in the assay with NCI-H226 lung; 94% in the assay on NCI-H322M lung; 84.3% with HOP-62 NSCLC; 93.2% in the assay on NCI-H460 lung; 70.5% with HOP-92 NSCLC. Also, the figures for the growth in the assay on NCI-H522 lung, in the assay on A549/ATCC NSCLC and with 786-0 renal were 41.1%, 106% and 77.3%, respectively.

Consider `Fc1ccc(Nc2ccc3cc(OCCCN4CCOCC4)ccc3n2)cc1F`, for which the growth is 55.7% in the assay with NCI-H23 lung; 76.8% with NCI-H226 lung; 71.4% with NCI-H322M lung; 65.9% with HOP-62 NSCLC; 36.6% in the assay with NCI-H460 lung; 52.8% with HOP-92 NSCLC. Further, the growth was -21.4% (active) in the assay on NCI-H522 lung, 42.9% with A549/ATCC NSCLC and 48.6% in the assay with 786-0 renal.

As for `Cc1nc(Nc2ccc(S(=O)(=O)Nc3cc(C)on3)cc2)c2ccccc2n1`, the growth is 107% in the assay on NCI-H23 lung; 99.7% in the assay on NCI-H226 lung; 104% with NCI-H322M lung; 101% with HOP-62 NSCLC; 112% in the assay with NCI-H460 lung; 89% in the assay on HOP-92 NSCLC. For the same compound, the growth in the assay on NCI-H522 lung is 86.3%; in the assay with A549/ATCC NSCLC, 108%; in the assay on 786-0 renal, 98.3%; with COLO 205 colon, 116%.

As for `Cc1ccc2c(n1)C(=O)C(Oc1ccc(F)cc1)=CC2=O`, the growth in the assay with NCI-H23 lung is 94.9%; with NCI-H226 lung it was 76.5%; in the assay on NCI-H322M lung, 101%; with HOP-62 NSCLC, 125%; in the assay with NCI-H460 lung, 101%; in the assay on HOP-92 NSCLC, 123%. For the same compound, the growth is -43.9% (active) in the assay with NCI-H522 lung, 99.4% in the assay on A549/ATCC NSCLC and 107% in the assay on 786-0 renal.

For `COc1cc(/C=C2\C=C(c3ccccc3)N(CCc3ccccc3)C2=O)cc(OC)c1OC`, the growth is 74.1% in the assay with NCI-H23 lung; 67.6% in the assay on NCI-H226 lung; 70.1% in the assay with NCI-H322M lung; 61.6% in the assay with HOP-62 NSCLC; 76.1% in the assay on NCI-H460 lung; 41.3% in the assay on HOP-92 NSCLC. For the same compound, the growth in the assay with NCI-H522 lung was 65.7%; with A549/ATCC NSCLC, 70.4%; with 786-0 renal, 11.7%.

On to `CC[C@]1(O)C[C@H]2CN(CCc3c([nH]c4ccccc34)[C@@](C(=O)OC)(c3cc4c(cc3OC)N(C=O)[C@H]3[C@@](O)(C(=O)OC)[C@H](OC(C)=O)[C@]5(CC)C=CCN6CC[C@]43[C@@H]65)C2)C1`, for which the growth with NCI-H23 lung was 290%; in the assay on NCI-H226 lung it was 28.2%; in the assay on NCI-H322M lung, 43.7%; with HOP-62 NSCLC it was 11.7%; in the assay on NCI-H460 lung it was -2.68% (active); in the assay with HOP-92 NSCLC it was 72.3%. In addition, the growth in the assay with NCI-H522 lung is -13.1% (active); with A549/ATCC NSCLC, 16.6%; in the assay on 786-0 renal, 12.4%; in the assay with COLO 205 colon, -57.2% (active).

`CCCCCCCCCCCCCCCCCC1=NCCN1C(=O)OCCO`: the growth is 76.9% in the assay on NCI-H23 lung; 78.5% with NCI-H226 lung; 51.1% with NCI-H322M lung; 52.6% in the assay on HOP-62 NSCLC; 7.14% (active) in the assay on NCI-H460 lung; 56.5% in the assay with HOP-92 NSCLC. Also, the growth is 11.1% in the assay on NCI-H522 lung, -72.4% (active) in the assay on A549/ATCC NSCLC, 87.2% in the assay on 786-0 renal and -72.9% (active) in the assay with COLO 205 colon.

In the case of `Cn1ccc(Cc2cnc(N)s2)n1`, the growth with NCI-H23 lung is 101%; with NCI-H226 lung it was 98.8%; in the assay on NCI-H322M lung, 102%; with HOP-62 NSCLC, 100%; with NCI-H460 lung it was 106%; in the assay with HOP-92 NSCLC, 98.1%. Besides, the growth in the assay on NCI-H522 lung is 84.3%; with A549/ATCC NSCLC, 84.3%; in the assay with 786-0 renal, 101%; in the assay on COLO 205 colon, 105%.

Take `CC(C)OC(=O)NNC(=O)c1ccncc1`: the growth in the assay on NCI-H23 lung was 105%; with NCI-H226 lung, 107%; in the assay with NCI-H322M lung, 92.3%; in the assay on HOP-62 NSCLC, 108%; in the assay with NCI-H460 lung, 106%; in the assay on HOP-92 NSCLC, 113%. Moreover, the growth with NCI-H522 lung was 88.9%; with A549/ATCC NSCLC, 105%; in the assay on 786-0 renal, 104%; in the assay with COLO 205 colon, 110%.

`CCOC(=O)c1sc(-c2ccc(OS(=O)(=O)c3ccc(C(C)(C)C)cc3)c(C=O)c2)nc1C`: the growth is 33.3% in the assay with NCI-H23 lung; 48.5% with NCI-H226 lung; 93.7% in the assay with NCI-H322M lung; 52% with HOP-62 NSCLC; 41.7% with NCI-H460 lung; 21.1% in the assay on HOP-92 NSCLC. The growth is 22.1% in the assay with NCI-H522 lung, 84.9% with A549/ATCC NSCLC, 47.2% with 786-0 renal and 72.7% in the assay on COLO 205 colon.

As to `CCN(CC)CCOc1ccc(/C(=C(\C)c2ccc(F)c(OC)c2)c2ccc(Cl)cc2)cc1`, the growth with NCI-H23 lung was 25.6%; in the assay with NCI-H226 lung it was 75.7%; in the assay on NCI-H322M lung, 65.7%; with HOP-62 NSCLC, -4.66% (active); with NCI-H460 lung, -54.2% (active); in the assay with HOP-92 NSCLC, 20.4%. Also, the growth with NCI-H522 lung is 26.9%; in the assay with A549/ATCC NSCLC it was 30.7%; in the assay on 786-0 renal it was -64.9% (active); in the assay with COLO 205 colon, -58.6% (active).

(Values after PubChem BioAssay (NCI).)
